# CHX counter: counter-screen for Shiga toxin inhibitors: cycloheximide protein synthesis inhibition | cell reporter, cycloheximide protein synthesis inhibition counterscreen | max response, % | 300,000 tested, 12% active | AID 2314; in the data active = max response mostly above about 13%, no sharp cut-off; inactive = mostly below about 14%; also: read at 38.3 µM for the half of the compounds with a filed dose
# AmpC detergent: inhibitors of E. coli AmpC beta-lactamase with detergent. 370,000 tested, 0.041% active. AID 485294. AmpC hydrolysis of nitrocefin, absorbance 480 nm, 0.01% Triton. Potency, µM (series often up to 114 µM), most hits filed as inhibitors. P00811; also: nearly all actives have a fitted effect of over 25% in size
# Target sequence (P00811 whole entry, looked up): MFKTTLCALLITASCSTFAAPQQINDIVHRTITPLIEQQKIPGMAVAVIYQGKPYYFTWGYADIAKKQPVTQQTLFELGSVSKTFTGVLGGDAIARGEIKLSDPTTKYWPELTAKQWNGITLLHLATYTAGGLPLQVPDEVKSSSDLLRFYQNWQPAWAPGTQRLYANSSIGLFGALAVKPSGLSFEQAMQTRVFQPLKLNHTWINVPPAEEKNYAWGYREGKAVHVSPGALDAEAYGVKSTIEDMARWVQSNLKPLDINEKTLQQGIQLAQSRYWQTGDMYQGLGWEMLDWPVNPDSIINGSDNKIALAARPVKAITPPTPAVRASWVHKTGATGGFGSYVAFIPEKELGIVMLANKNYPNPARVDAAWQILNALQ
#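 AmpC (5.3 nM in the dispensed reagent) in 20 mM phosphate pH 7.0 with 0.01% (detergent screen) or 0.0001% Triton X-100 was preincubated with compounds for 15 min at room temperature. Nitrocefin was then added from an 800 uM solution, and hydrolysis was followed at 480 nm.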
# AMA1-RON2 inh: AMA1-RON2 (P. falciparum) interaction inhibition; AlphaScreen AMA1-biotinylated RON2 peptide binding; Potency, µM (titrated, usually from 58.2 µM), usual class: inhibitors; 360,000 tested, 0.2% active; also: nearly all actives have a fitted effect of over 45% in size
#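 AMA1 (3D7) with his tag at 25 nM final met compounds first, then biotinylated RON2 peptide at 25 nM; detection used donor plus acceptor beads, 10 µg/mL apiece, read by AlphaScreen after 30 min at room temperature.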
# SARS PLP yeast: SARS-CoV PLP inhibition in yeast | S. cerevisiae expressing SARS-CoV PLpro, growth rescue | Potency, µM (series often up to 32.9 µM), most hits filed as activators | 330,000 tested, 0.19% active; calls by dose curve; also: nearly all actives have a fitted effect of over 55% in size
# Shiga inhibitor: Shiga toxin inhibition. inhibition, % at 38.7 µM. AID 2315. 290,000 tested, 9.2% active. Vero cells, Shiga toxin protein synthesis inhibition reporter; in the data active = inhibition mostly above about 28%, no sharp cut-off; inactive = mostly below about 43%
# AmpC no deterg: blocks E. coli AmpC beta-lactamase in detergent-free assay; P00811; AmpC nitrocefin hydrolysis, absorbance 480 nm, 0.0001% Triton; Potency, µM (series often up to 57.1 µM), most hits filed as inhibitors; 330,000 tested, 0.52% active; also: nearly all actives have a fitted effect of over 20% in size
#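 AmpC (5.3 nM in the dispensed reagent) in 20 mM phosphate pH 7.0 with 0.01% (detergent screen) or 0.0001% Triton X-100 was preincubated with compounds for 15 min at room temperature. Nitrocefin was then added from an 800 uM solution, and hydrolysis was followed at 480 nm.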
# A number is an active result; . = inactive; ? = inconclusive; / = no result given; + = active, no number; [ ] = dose if it differs, or a comment. This excerpt belongs to a sample that is enriched for hits. Unless noted, calls follow the shape of the dose curve; as a rule, active = well fitted curve in the direction sought with a large enough effect; inconclusive = small, poorly fitted or top-dose-only effect, or another doubt; inactive = no such curve, though single readings can be large; an effect the other way counts as inactive or inconclusive.
SMILES,CHX counter,AmpC detergent,AMA1-RON2 inh,SARS PLP yeast,Shiga inhibitor,AmpC no deterg
CCC(=O)NC(=S)Nc1ccc(NC(=O)c2cc3ccccc3o2)c(OC)c1,.,.,.,.,30,.
Cn1nnnc1SCc1ccc(C(=O)Nc2nccs2)cc1,37.5,.,.,.,51.2,.
COc1ccc(CC(=O)NNC2=Nc3cccc4cccc2c34)cc1OC,.,.,.,.,.,.
COC(=O)C(C(=O)NCC1CCCO1)C1CCCC1 (centres undefined),.,.,.,.,.,.
CC(=O)c1cc2ccc(O)cc2oc1=O,.,.,.,.,.,.
CCN1CCN(c2oc(/C=C/c3ccccc3OC)nc2C#N)CC1,/,.,/,/,/,/
O=S(=O)(Nc1cccc2cccnc12)c1ccccc1Br,28.4,/,/,/,.,/
CC(C)(C)NC(=O)C(=O)N/N=C/c1ccc(Br)cc1,.,.,.,.,.,.
O=C(Nc1nc2c(s1)CCCC2)c1cccnc1,52,.,.,.,70,.
CC(C)CC(=O)NC(=S)Nc1ccc(CN2CCOCC2)cc1,.,.,.,.,33.4,.
COc1ccc(/C=N/NC(=O)c2cc(-c3ccc4c(c3)OCO4)n[nH]2)cc1OC,29,.,.[2.32 µM],.,.,.
COc1ccc(N(CC(=O)NC2CCCCC2)C(=O)CNC(=O)c2ccco2)cc1OC,.,?,.,.,.,.
O=C(Nc1ccc(Cl)cc1)Nc1ccccc1C(=O)NCc1ccco1,56.2,.,.,.,57.8,.
COC(=O)c1sc(NC(=O)/C=C/c2ccc(OC)c(OC)c2)c(C(=O)OC)c1C,/,.,/,/,/,/
CCn1nc(C(=O)OCC(=O)c2cc(C)n(Cc3cccs3)c2C)c2ccccc2c1=O,72.4,.,.,.,65.5,.
S=C(NCCc1ccccc1)NC1CCCCCC1,51,.,.,.,73,.
CCOc1ccc(-c2nnc(SCC(=O)c3ccc(Br)cc3)n2-c2ccccc2)cc1,/,.,/,/,/,/
CCN(CCCCN1C(=O)c2ccccc2C1=O)c1ccc2c(c1)C(=O)N(C)C2=O,.,?,.,.,.,.
COc1ccc(CNc2ncc(-c3ccc(F)cc3)n2C)c2ccccc12,.,.,?,.,.,.
Cc1ccccc1C(=O)N1CCC(C(=O)N2CCN(Cc3ccc4c(c3)OCO4)CC2)CC1,/,/,.,.,/,.
COc1cccc(NC(=O)CC(=O)c2ccc([N+](=O)[O-])cc2)c1,50.5,.,.,.,70.6,.
CCN(CC)CCN(C(=O)c1ccc(CN2CCCCC2)o1)C(C(=O)NC1CCCCC1)c1ccc(F)cc1 (centres undefined),42,.,.,.,60,.
C/C(=N\Nc1nc2ccccc2s1)c1ccc2c(c1)OCO2,53.6,?,.,.,69.5,.
O=C(Nc1ccccc1C(=O)OCc1cc(=O)n2c3c(sc2n1)CCCC3)c1ccc(F)cc1,/,.,/,/,/,/
COC(=O)[C@H](Cc1c[nH]c2ccccc12)NCc1cccc(B(O)O)c1,/,/,.,/,/,/
SMILES,CHX counter,AmpC detergent,AMA1-RON2 inh,SARS PLP yeast,Shiga inhibitor,AmpC no deterg
O=C(NC12CC3CC(CC(C3)C1)C2)c1ccc([N+](=O)[O-])o1,11.0,.,.,.,.,.
CCCCCC(=O)NC(=S)Nc1ccc(NC(=O)c2ccco2)cc1,.,.,.,.,.,.
O=C(Cc1c(F)cccc1Cl)Nc1nc2ccccc2s1,38,.,.,.,113,.
COc1ccc(C2C(C(=O)NCc3ccccn3)CCC(=O)N2c2cc(OC)c(OC)c(OC)c2)cc1 (centres undefined),40,.,.,.,94,.
CC(NCc1cccs1)C(=O)NC1CCCCC1 (centres undefined),.,.,.,.,.,.
Cc1ccc(NC(=O)Nc2ccc(F)cc2)nc1,47,.,.,.,65,.
COc1cc(C(=O)N/N=C/c2cccc(Oc3ccccc3)c2)ccc1O,.,.,.,.,.,.
Cc1ccc(NC(=O)O/N=C/c2ccc(F)cc2)cc1,32.8,?,.,.,46.7,.
CSc1nc2c(c(=O)[nH]1)CCCC2,.,.,.,.,.,.
Cc1ccccc1N1CC(c2nnc(NC(=O)c3ccco3)s2)CC1=O (centres undefined),/,.,/,/,/,/
CCn1c(CSc2nc3ccccc3s2)nc2ccccc21,.,.,.,.,.,.
Cc1ccc(NC(=O)CSc2n[nH]c(-c3ccco3)n2)cc1,28,.,.,.,.,.
Cc1c(CBr)[n+](=O)c2c(n1[O-])C(Br)CCC2Br (centres undefined),14.3,.,.,.,.,.
CCn1c(O)c(/C=C2\C=Nc3ccccc32)sc1=Nc1ccccc1,26.7,.,.,.,98.1,.
COc1ccc(C2/C(=C(\O)c3ccc4c(c3)OCCO4)C(=O)C(=O)N2CCCN(C)C)cc1 (centres undefined),.,?,.,.,.,.
Cc1ccc(OCC(=O)c2cc(C)c(C)cc2C)c([N+](=O)[O-])n1,.,?,.,.,.,.
CN(C)c1ccc(CN(CC2CCCO2)C(=O)c2cccs2)cc1 (centres undefined),.,.,.,.,.,.
O=C1c2oc3ccc(Cl)cc3c(=O)c2C(c2ccco2)N1CCN1CCOCC1 (centres undefined),.,.,.,.,.,.
COc1ccc(-c2oc3ccccc3c(=O)c2OC(C)=O)cc1,34,?,.,.,68,.
CCCCCc1ccc(-c2ccc(/C=C/C(N)=O)cc2)nc1,56,?,.,.,67,.
CCc1nnc(NC(=O)c2ccc(-c3cccc(C(F)(F)F)c3)o2)s1,.,.,.,.,.,.
Cc1sc(NC(=S)NC(=O)c2ccc(C(C)(C)C)cc2)c(C#N)c1C,.,.,.,.,.,.
COc1ccc2o/c(=N/NC(=O)c3cccs3)c(C(N)=O)cc2c1,35.6,.,.,.,70.9,.
C/C(CC(=O)Nc1cc(C)ccn1)=N\NC(=O)C(=O)Nc1cccc(C)c1,26,.,.,.,.,.
O=C(Cn1nnc2ccccc21)c1cccc([N+](=O)[O-])c1,.,?,.,.,.,.
COc1ccc(NC(=O)c2ccccc2S(=O)c2ccccc2C#N)cc1 (centres undefined),.,.,.,.,.,.
O=C(CCSc1nnc2scc(-c3ccccc3)n12)Nc1nc(-c2ccccc2)ns1,.,.,.,.,.,.
CC(Sc1nnc(NC2CC2)s1)C(=O)Nc1ccc(N2CCOCC2)cc1 (centres undefined),/,.,.,.,/,.
C/C(=C\C(=O)c1cccnc1)Nc1ccc(O)cc1,28,.,.,.,26,.
